Values joined by “and” are separate entries in the source; they are usually repeats but may differ in a detail not shown here. Equal values may be shown once. Active and inactive are the calls of the source. Rule for the calls: active = hit-call score of the fitted dose curve at least 0.9, where 1 is the maximum; inactive = score below 0.9.
The molecules below were run on UDP glucuronosyltransferase (UGT1A1), UGT1A1 (gene 54658) (assay: LTEA_HepaRG_UGT1A1: Life Technologies and Expression Analysis (LTEA) Assay for UDP glucuronosyltransferase (UGT1A1) using HepaRG (AID 2283538)). Settings: mRNA level, 48 h; actives raise or lower the signal.
Procedure: LTEA_HepaRG is a cell based, multiplexed-readout assay that uses HepaRG, a human liver cell line, with measurements taken at 48 hours after chemical dosing on a 96-well plate.LTEA_HepaRG_UGT1A1 is one of 102 assay component(s) measured in the LTEA HepaRG cell culture assay. It is a marker of Steatosis/NR mediated metabolism.Data from the assay component LTEA_HepaRG_UGT1A1 was analyzed into 1 endpoint. This assay endpoint, LTEA_HepaRG_UGT1A1, was analyzed with bidirectional fitting relative to DMSO as the negative control and baseline of activity. Using a type of inducible reporter, measures of mRNA induction for gain or loss-of-signal activity can be used to understand regulation of transcription factor activity. To generalize the intended target to other relatable targets, this assay endpoint is annotated to the transferase intended target family, where the subfamily is glucuronosyltransferase.
A total of 1060 chemcials from the ToxCast library were tested in eight-point concentration-response experiments. Cell culture and cytotoxicity assays were conducted at Thermo Fisher Scientific's Custom Services facility (Madison, WI). A single lot of human HepaRG cells (Thermo Fisher Scientific, Frederick, MD) was used for the cell culture experiments. 96-well format collagen type I coated plates of human HepaRG cells were prepared using established methods. Briefly, cryopreserved HepaRG cells were thawed, plated at a density of approximately 100,000 cells/well in HepaRG Thaw, Plate, and General Purpose media (HPRG770, Thermo Fisher Scientific), and incubated for 48 hours. 0.5% DMSO was selected as vehicle control to balance the requisite need of DMSO in HepaRG cultures to maintain differentiation (for example, baseline metabolism, proportions of hepatocytes vs. cholangiocytes), while enabling further hepatic receptor pathway activation (for example, PXR and CAR) in response to chemical exposure. 48 hours after plating, the culture medium was replaced with HepaRG Serum-Free Incudtion Media. Cells were exposed to each test chemical in duplicate and maintained in CO2 incubators for another 48 hours. Chemical plates were thawed to room temperature and 200x concentrations of treatment groups were prepared. 8-point conentration-reponse curves were made with the highest exposure at 100 uM, followed by half-log dilutions, all in 0.5% DMSO. Each test plate contained variouse controls, induction positive controls (1mM phenobarbital), cytotoxicity positive controls ([…] aflatoxin B1), vehicle controls (0.5% DMSO), and total lysis controls (0.5% DMSO). Cell morphology images were taken using an Essen IncuCyte FLR automated microscope, with six 96-well plates imaged in about 24 minutes. Images were captured and exported and JPEG files. Spent culture media was transfered to black-well plates for the LDH assay, and remaining media was sorted at -80 C for later use. Cells were treated with RLT buffer and frozen until shipped for gene expression analysis. Total RNA was isolated from the cell suspension in 75 uL of Buffer RLT (Qiagen, Germantown, MD 20874) by Quintiles/Expression Analysis (Durham, NC) using a custom isolation procedure. Total RNA from each plate well was transferred to a preamplification plate. Fluidigm's 96.96 Dynamic ArrayTM (Fluidigm, Amsterdam, the Netherlands) technology was used for gene expression analyses by quantitative reverse transcription polymerase chain reaction (qRT-PCR, performed by Quintiles/Expression Analysis, Durham, NC)89. Standard TaqManTM Assays (Applied Biosystems/ThermoFisher Scientific, Foster City, CA) were used to assess the expression of 93 genes selected based on their selectivity and sensitivity to important hepatic receptors known to be modulated by environmental chemicals; importance in human hepatocyte functionality; and hepatotoxicity. […]

| SMILES | outcome | AC50 |
| --- | --- | --- |
| CC(C)(OO)c1ccccc1 | inactive | – |
| CC(C)(C)CC(C)(C)c1ccc(O)cc1 | inactive | – |
| C=CC(=O)OCCCCCC(C)C | inactive | – |
| COc1cc(-c2ccc(N)c(OC)c2)ccc1N | – | 25.4 µM (active) and 22.1 µM (active) |
| O=C(O)C(Cl)(Cl)Cl | inactive | – |
| NC(=O)O | inactive | – |
| CC(C)(C)c1cc(O)ccc1O | inactive | – |
| O=C1C2(Cl)C3(Cl)C4(Cl)C(Cl)(Cl)C5(Cl)C3(Cl)C1(Cl)C5(Cl)C24Cl (stereo unspecified) | – | 15.8 µM (active) |
| Cc1ccccc1N | inactive | – |
| CC12CC1(C)C(=O)N(c1cc(Cl)cc(Cl)c1)C2=O (stereo unspecified) | – | 10.5 µM (active) |
| CC(C)(c1ccccc1)c1ccc(O)c(C(C)(C)c2ccccc2)c1 | – | 12.2 µM (active) |
| C[C@]12CCC(=O)C[C@@H]1CC[C@@H]1[C@@H]2CC[C@]2(C)[C@@H](O)CC[C@@H]12 | inactive | – |
| O=c1[nH]c(=O)[nH]c(=O)[nH]1 | inactive | – |
| CN(C)N=O | inactive | – |
| C[C@@H]1C[C@@H]([C@H](O)CC2CC(=O)NC(=O)C2)C(=O)[C@@H](C)C1 | – | 36.2 µM (active) |
| Cn1sc(Cl)cc1=O | inactive | – |

| SMILES | outcome | AC50 |
| --- | --- | --- |
| CC(=O)[O][Hg][c]1ccccc1 | – | 32.5 µM (active) |
| O=C(O)C(F)(F)C(F)(F)C(F)(F)C(F)(F)C(F)(F)C(F)(F)C(F)(F)C(F)(F)C(F)(F)C(F)(F)F | – | 31 µM (active) |
| CCN1CCC2(CC1)COc1cc3c(cc12)N(C(=O)c1ccc(-c2ccc(-c4nnc(C)o4)cc2C)cc1)CC3 | inactive | – |
| C=C(C)C(=O)[O][Sn]([CH2]CCC)([CH2]CCC)[CH2]CCC | – | 9.35 µM (active) |
| O=C(Nc1ccc2[nH]ccc2c1)c1cc2cc(F)ccc2n1Cc1cccc(F)c1 | – | 50 µM (active) |
| ClCC(Cl)CCl | inactive | – |
| CCOP(=S)(OCC)SCSP(=S)(OCC)OCC | – | 14.8 µM (active) |
| O=[N+]([O-])c1ccc(O)c([N+](=O)[O-])c1 | – | 13.2 µM (active) |
| ClC1(Cl)C2(Cl)C3(Cl)C4(Cl)C(Cl)(Cl)C5(Cl)C3(Cl)C1(Cl)C5(Cl)C24Cl (stereo unspecified) | inactive | – |
| O=C(O)C(F)(F)C(F)(F)C(F)(F)C(F)(F)C(F)(F)C(F)(F)F | inactive | – |
| CCOP(=S)(OCC)Oc1nc(Cl)c(Cl)cc1Cl | – | 50 µM (active) |
| CCC(C)(C)c1ccc(O)c(C(C)(C)CC)c1 | inactive | – |
| Oc1cccc2cccnc12 | inactive | – |
| CCCCCCCCc1ccc(O)cc1 | – | 70.1 µM (active) |
| CCC(=O)C(CC(C)N(C)C)(c1ccccc1)c1ccccc1 (stereo unspecified) | inactive | – |
